According to PubChem BioAssay (EPA / NIEHS):
Records with an inconclusive call do not appear. Activity calls are given as the source filed them. The calls were made as follows: active = hit-call score of the fitted dose curve at least 0.9, where 1 is the maximum; inconclusive = response in the unintended direction; inactive = score below 0.9.

Target: Estrogen receptor (Homo sapiens) + Estrogen receptor beta (Homo sapiens) (UniProt P03372+Q92731)
Assay: OT_ER_ERaERb_1440: Odyssey Thera (OT) 24-hour HEK293T Protein-Complementation Assay for Estrogen Receptor-alpha/-beta Homodimer (AID 2283356);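 also: heteromer of ER alpha and ER beta binding domains; hits raise reporter fluorescence and both agonists and antagonists give an increase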
In short: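 Stable HEK293T PCA line, ERα LBD 310-547 + ERβ LBD 263-489 fused to reporter fragments; 24 h treatment; fluorescence read by laser scanning cytometry; positive fitting direction relative to DMSO.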

Estrogen receptor (Homo sapiens) + Estrogen receptor beta (Homo sapiens), sequence (P03372 whole entry, looked up, the tested form may be a part): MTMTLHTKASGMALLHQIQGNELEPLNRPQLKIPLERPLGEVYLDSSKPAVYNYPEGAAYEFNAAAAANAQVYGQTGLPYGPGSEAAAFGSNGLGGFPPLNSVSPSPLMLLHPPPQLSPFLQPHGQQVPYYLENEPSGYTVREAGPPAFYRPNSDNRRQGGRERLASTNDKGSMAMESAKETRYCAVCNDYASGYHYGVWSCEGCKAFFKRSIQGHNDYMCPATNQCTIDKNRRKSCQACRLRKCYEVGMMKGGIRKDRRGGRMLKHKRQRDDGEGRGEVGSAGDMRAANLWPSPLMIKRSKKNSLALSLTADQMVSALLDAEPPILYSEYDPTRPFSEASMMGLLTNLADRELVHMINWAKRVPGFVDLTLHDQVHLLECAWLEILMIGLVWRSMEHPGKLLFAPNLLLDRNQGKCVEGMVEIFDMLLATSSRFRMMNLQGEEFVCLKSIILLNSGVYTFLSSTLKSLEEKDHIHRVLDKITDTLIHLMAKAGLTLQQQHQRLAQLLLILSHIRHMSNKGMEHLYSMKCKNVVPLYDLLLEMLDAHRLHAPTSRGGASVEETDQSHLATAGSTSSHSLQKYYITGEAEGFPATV
Estrogen receptor (Homo sapiens) + Estrogen receptor beta (Homo sapiens), sequence (Q92731 whole entry, looked up, the tested form may be a part): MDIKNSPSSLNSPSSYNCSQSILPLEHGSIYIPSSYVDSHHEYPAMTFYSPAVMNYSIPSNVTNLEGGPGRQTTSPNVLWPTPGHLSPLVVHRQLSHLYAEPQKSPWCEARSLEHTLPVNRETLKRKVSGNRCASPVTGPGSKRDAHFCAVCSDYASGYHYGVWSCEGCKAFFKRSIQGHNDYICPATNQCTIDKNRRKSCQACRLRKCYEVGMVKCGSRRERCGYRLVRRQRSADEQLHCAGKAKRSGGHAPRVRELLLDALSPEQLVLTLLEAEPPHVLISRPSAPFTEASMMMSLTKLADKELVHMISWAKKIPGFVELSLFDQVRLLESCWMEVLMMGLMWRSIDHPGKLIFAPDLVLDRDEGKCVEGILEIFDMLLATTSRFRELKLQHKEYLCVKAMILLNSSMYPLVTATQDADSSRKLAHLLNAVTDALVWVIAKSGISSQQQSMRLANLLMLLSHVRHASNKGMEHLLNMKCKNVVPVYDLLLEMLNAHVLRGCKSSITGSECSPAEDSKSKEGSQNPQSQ

| SMILES | outcome | AC50 |
| --- | --- | --- |
| C=CCc1cc(S(=O)(=O)c2ccc(O)c(CC=C)c2)ccc1O | inactive | – |
| CCOc1ccc2[nH]cc(C(=O)NCc3ccccc3)c(=O)c2n1 | inactive | – |
| COc1cc2c(c(OC)c1OC)-c1ccc(OC)c(=O)cc1[C@@H](NC(C)=O)CC2 | inactive | – |
| c1ccc2c(c1)-c1cccc3c1c-2cc1ccccc13 | inactive | – |
| c1ccc2cc3ccccc3cc2c1 | inactive | – |
| OCC(CO)(CO)CO | inactive | – |
| COCc1nnc(-c2ccc[n+]([O-])c2)n1-c1c(Cl)c(Cl)cc2[nH]c(=O)c(=O)[nH]c12 | inactive | – |
| CCCCCCCCCCCCCCCCOS(=O)(=O)O | inactive | – |
| OCc1ccccc1 | inactive | – |
| CC(C)c1nnc2ccc(-c3ocnc3-c3cc(F)ccc3F)cn12 | inactive | – |
| c1ccc(C(O[C@@H]2CCCN(CCc3ccc4c(c3)OCO4)C2)c2ccccc2)cc1 | – | 62.5 µM (active) |
| NC(N)=O | inactive | – |
| OCCOCCOCCO | inactive | – |
| CCCCC(CC)C(=O)OCCOCCOCCOC(=O)C(CC)CCCC (configuration not stated) | inactive | – |
| CCc1cccc(CC)c1N | inactive | – |
| CCCCCCOC(=O)CC(CC(=O)OCCCCCC)(OC(=O)CCC)C(=O)OCCCCCC | inactive | – |
| OC[C@H]1O[C@@H]2O[C@H]3[C@H](O)[C@@H](O)[C@@H](O[C@H]4[C@H](O)[C@@H](O)[C@@H](O[C@H]5[C@H](O)[C@@H](O)[C@@H](O[C@H]6[C@H](O)[C@@H](O)[C@@H](O[C@H]7[C@H](O)[C@@H](O)[C@@H](O[C@H]1[C@H](O)[C@H]2O)O[C@@H]7CO)O[C@@H]6CO)O[C@@H]5CO)O[C@@H]4CO)O[C@@H]3CO | inactive | – |
| Cc1nc(-c2ccccn2)ncc1C(=O)Nn1cc(C)c2cc(F)ccc21 | inactive | – |
| CCN(CC)C(=S)SSC(=S)N(CC)CC | – | 12 µM (active) |
| O=C(O)[C@H](O)[C@@H](O)C(=O)O | inactive | – |

Target: human Peroxisome Proliferator-activated Receptor alpha (PPARa), PPARA (gene 5465) (UniProt Q07869)
Sequence (Q07869 whole entry, looked up): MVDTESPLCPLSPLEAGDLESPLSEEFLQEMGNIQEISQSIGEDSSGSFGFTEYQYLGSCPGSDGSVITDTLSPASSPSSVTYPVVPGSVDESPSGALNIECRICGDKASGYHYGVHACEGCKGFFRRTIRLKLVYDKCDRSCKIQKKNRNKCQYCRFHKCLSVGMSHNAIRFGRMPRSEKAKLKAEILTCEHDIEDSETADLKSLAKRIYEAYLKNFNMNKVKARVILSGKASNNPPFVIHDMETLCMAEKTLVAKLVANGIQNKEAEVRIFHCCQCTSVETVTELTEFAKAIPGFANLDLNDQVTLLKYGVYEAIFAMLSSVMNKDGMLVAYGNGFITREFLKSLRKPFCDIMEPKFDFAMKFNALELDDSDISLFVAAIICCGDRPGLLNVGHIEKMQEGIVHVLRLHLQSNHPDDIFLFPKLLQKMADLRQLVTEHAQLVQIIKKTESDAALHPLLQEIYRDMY
Assay: NVS_NR_hPPARa: NovaScreen (NVS) Nuclear Receptor Binding Assay for human Peroxisome Proliferator-activated Receptor alpha (PPARa) (AID 2283359);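 also: activity means loss of TR-FRET signal versus DMSO baseline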
In short: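 Cell-free binding assay with extracted human protein, read by TR-FRET 1 h after chemical dosing. Loss of signal relative to DMSO baseline indicates binding. Primary screen used duplicate single concentration (25 uM); actives followed up in concentration series.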

| SMILES | AC50 | outcome |
| --- | --- | --- |
| C=CCc1cc(S(=O)(=O)c2ccc(O)c(CC=C)c2)ccc1O | 25 µM (active) | – |
| CCCCCCCCCCCCCCCCOS(=O)(=O)O | – | inactive |
| COc1cc(C(C)C)c2c(c1)S(=O)(=O)N(COc1cc(=O)n3cccc(OCCN4CCCCC4)c3n1)C2=O | – | inactive |

Target: PGR (gene 5241) (UniProt P06401)
Sequence (P06401 whole entry, looked up): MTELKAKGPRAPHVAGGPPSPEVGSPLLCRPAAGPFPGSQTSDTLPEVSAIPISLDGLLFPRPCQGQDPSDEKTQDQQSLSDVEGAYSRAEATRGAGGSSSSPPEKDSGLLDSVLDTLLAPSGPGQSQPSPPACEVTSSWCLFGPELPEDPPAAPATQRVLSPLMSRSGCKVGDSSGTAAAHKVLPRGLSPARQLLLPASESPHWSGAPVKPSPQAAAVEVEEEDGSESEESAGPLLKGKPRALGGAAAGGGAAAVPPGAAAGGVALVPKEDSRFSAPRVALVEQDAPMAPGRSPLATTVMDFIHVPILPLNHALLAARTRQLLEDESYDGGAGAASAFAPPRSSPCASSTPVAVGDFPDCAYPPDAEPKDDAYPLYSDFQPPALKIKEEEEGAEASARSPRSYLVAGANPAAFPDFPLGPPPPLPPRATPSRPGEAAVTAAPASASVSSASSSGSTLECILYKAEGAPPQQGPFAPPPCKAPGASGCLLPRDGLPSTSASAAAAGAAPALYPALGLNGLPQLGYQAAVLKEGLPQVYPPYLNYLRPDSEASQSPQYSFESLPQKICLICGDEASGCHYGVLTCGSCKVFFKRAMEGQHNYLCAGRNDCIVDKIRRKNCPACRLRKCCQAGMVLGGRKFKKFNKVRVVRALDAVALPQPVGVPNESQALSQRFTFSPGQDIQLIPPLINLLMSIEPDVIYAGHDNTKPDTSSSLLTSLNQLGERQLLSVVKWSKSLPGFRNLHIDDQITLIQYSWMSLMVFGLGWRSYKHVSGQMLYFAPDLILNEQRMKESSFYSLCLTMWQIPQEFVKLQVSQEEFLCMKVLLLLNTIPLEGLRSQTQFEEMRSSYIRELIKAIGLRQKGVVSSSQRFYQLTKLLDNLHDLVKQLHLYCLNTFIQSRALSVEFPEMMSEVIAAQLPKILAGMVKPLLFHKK
Assay: NVS_NR_hPR: NovaScreen (NVS) Nuclear Receptor Binding Assay for human Progestron Receptor (PR) (AID 2283360);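 also: active means loss of bound radioligand signal versus DMSO baseline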
In short: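 Cell-free radioligand binding using receptor protein extracted from T47D cells, read by scintillation counting 18 hours after dosing. Loss of signal relative to DMSO baseline indicates displacement; primary screen single concentration 25 uM in duplicate, actives followed in concentration series.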

| SMILES | outcome |
| --- | --- |
| OCc1ccccc1 | inactive |
| c1ccc(C(O[C@@H]2CCCN(CCc3ccc4c(c3)OCO4)C2)c2ccccc2)cc1 | inactive |
| CCc1cccc(CC)c1N | inactive |
| O=C(O)[C@H](O)[C@@H](O)C(=O)O | inactive |
